According to paper PMC5700166:

molecular target: T1, GST-Dm-Relish (Drosophila melanogaster, UniProt Q94527 99-473); assay: protein-binding microarray (PBM); PBM: ~300 nM protein, 6 mM HEPES pH 7.8, 80 mM KCl, 0.5 mM EDTA, 0.5 mM EGTA, 6% glycerol, 35 ng/ul poly-dIdC, 1% milk, 1 h, room temperature; Ap Aiptasia and Nv Nematostella (sea anemones) / Co Capsaspora / Aq Amphimedon (sponge) / Dm Drosophila / Hu human; RHD is the Rel homology domain; high values mean tight binding; conditions: dsDNA, one strand shown
T1 sequence: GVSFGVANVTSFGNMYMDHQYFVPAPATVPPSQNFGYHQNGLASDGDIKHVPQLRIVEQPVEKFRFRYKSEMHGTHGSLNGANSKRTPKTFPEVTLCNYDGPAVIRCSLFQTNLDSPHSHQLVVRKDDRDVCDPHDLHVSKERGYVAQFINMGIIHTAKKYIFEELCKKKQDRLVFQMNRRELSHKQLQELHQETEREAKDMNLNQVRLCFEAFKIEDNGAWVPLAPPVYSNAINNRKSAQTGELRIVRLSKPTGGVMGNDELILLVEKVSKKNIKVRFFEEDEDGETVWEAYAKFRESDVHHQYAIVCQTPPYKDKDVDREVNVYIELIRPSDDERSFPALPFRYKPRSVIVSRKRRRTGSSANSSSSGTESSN

In order of rising binding signal:
1. CCGATTAACATCAAATATTTTCCTGATGTTAATCGGGTCTTGATTCGCTTGACGCTGCTG  1.09 z-score
2. CCGATTAACATCAAAATTCCAGGTGATGTTAATCGGGTCTTGATTCGCTTGACGCTGCTG  1.13 z-score
3. CCGATTAACATCAAAATTCCATATGATGTTAATCGGGTCTTGATTCGCTTGACGCTGCTG  1.14 z-score
4. CCGATTAACATCAATAAATGTACTGATGTTAATCGGGTCTTGATTCGCTTGACGCTGCTG  1.14 z-score
5. CCGATTAACATCACAGAAAATCCTGATGTTAATCGGGTCTTGATTCGCTTGACGCTGCTG  1.19 z-score
6. CCGATTAACATCAAAAAACCGTTTGATGTTAATCGGGTCTTGATTCGCTTGACGCTGCTG  1.2 z-score
7. CCGATTAACATCAAGGAAAATACTGATGTTAATCGGGTCTTGATTCGCTTGACGCTGCTG  1.2 z-score
8. CCGATTAACATCAAATAATTTCCTGATGTTAATCGGGTCTTGATTCGCTTGACGCTGCTG  1.21 z-score
9. CCGATTAACATCATGGTACTTGTTGATGTTAATCGGGTCTTGATTCGCTTGACGCTGCTG  1.26 z-score
10. CCGATTAACATCAAATAAATTCCTGATGTTAATCGGGTCTTGATTCGCTTGACGCTGCTG  1.27 z-score
11. CCGATTAACATCAAGTACAACGGTGATGTTAATCGGGTCTTGATTCGCTTGACGCTGCTG  1.44 z-score
12. CCGATTAACATCAGTAAAATCCATGATGTTAATCGGGTCTTGATTCGCTTGACGCTGCTG  1.44 z-score
13. CCGATTAACATCACGTAGTTTCCTGATGTTAATCGGGTCTTGATTCGCTTGACGCTGCTG  1.46 z-score
14. CCGATTAACATCAGCGTGACTTTTGATGTTAATCGGGTCTTGATTCGCTTGACGCTGCTG  1.47 z-score
15. CCGATTAACATCAGGAAATTCACTGATGTTAATCGGGTCTTGATTCGCTTGACGCTGCTG  1.48 z-score
16. CCGATTAACATCACCATTATAGGTGATGTTAATCGGGTCTTGATTCGCTTGACGCTGCTG  1.48 z-score
17. CCGATTAACATCACGTGGATTCCTGATGTTAATCGGGTCTTGATTCGCTTGACGCTGCTG  1.66 z-score
18. CCGATTAACATCAGTGTGCTTCTTGATGTTAATCGGGTCTTGATTCGCTTGACGCTGCTG  1.67 z-score
19. CCGATTAACATCAAGTACATTCCTGATGTTAATCGGGTCTTGATTCGCTTGACGCTGCTG  2.21 z-score
20. CCGATTAACATCACGTTCTTTCCTGATGTTAATCGGGTCTTGATTCGCTTGACGCTGCTG  2.3 z-score
21. CCGATTAACATCAGGAAAAACACTGATGTTAATCGGGTCTTGATTCGCTTGACGCTGCTG  2.61 z-score
22. CCGATTAACATCAGTGAATTCCATGATGTTAATCGGGTCTTGATTCGCTTGACGCTGCTG  2.81 z-score
23. CCGATTAACATCAGGAAAATCACTGATGTTAATCGGGTCTTGATTCGCTTGACGCTGCTG  3.47 z-score
24. CCGATTAACATCAAAAAAATTACTGATGTTAATCGGGTCTTGATTCGCTTGACGCTGCTG  3.61 z-score
25. CCGATTAACATCAGGAATGTACATGATGTTAATCGGGTCTTGATTCGCTTGACGCTGCTG  4.12 z-score
26. CCGATTAACATCAGGAAACTACATGATGTTAATCGGGTCTTGATTCGCTTGACGCTGCTG  5.23 z-score
